High-throughput results: PubChem BioAssay, National Center for Advancing Translational Sciences (NCATS)
An excerpt weighted towards active compounds, which were near 19% of everything screened.
IL-1B inflam inh = blocks inflammasome-driven IL-1 beta release. THP-1 LPS/ATP IL-1B secretion, AlphaLISA, 16 h; stronger effect = lower value. activity change, % at 57.5 µM. 360,000 compounds, 4.7% hits. AID 743279; in the data active means activity change below about -50%; inconclusive means mostly about -30% to -49%; further: on the % scale 0 is the no-effect control and ±100 the full control effect
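Secreted IL-1B measured by AlphaLISA bead assay after 16 h compound exposure of THP-1 cells; compounds (final up to 57.5 uM) added 1 h before LPS (250 ng/mL) and ATP (1.25 mM) stimulation; lower signal means less secretion.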
HepG2 viability = kills HepG2 cells in TGF-b inhibitor counter-screen | HepG2 CAGA-GFP viability, ATP luminescence, 18 h | Potency, µM (highest dose often 46.1 µM), for the others: at the highest dose activity change, negative = cytotoxicity, hits mostly cytotoxic | 410,000 compounds, 0.76% hits | AID 588856; further: potency means the concentration at half of the fitted maximal effect
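HepG2 CAGA-GFP cells (1000/well, DMEM with 1% FBS) received compound, then TGF-beta at 500 pg/mL final, and were incubated 18 hours at 37 degrees C. Viability was read by CellTiter-Glo luminescence. Media-only wells were set as complete cell-killing and DMSO as no toxicity.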
DT40 TDP1 no CPT = qHTS for Inhibitors of human tyrosyl-DNA phosphodiesterase 1 (TDP1): qHTS in cells in absence of CPT; AID 686978, 2013; 420,000 compounds, 15% hits; DT40 Tdp1-/- hTDP1 cells, no CPT, ATP luminescence, 48 h; Potency, µM (series often up to 46.2 µM), without a hit: top-dose activity change, negative = growth inhibition, hits mostly inhibitors; further: potency means the concentration at half of the fitted maximal effect; on the % scale 0 is the no-effect control and ±100 the full control effect; nearly all actives have a fitted effect of over 55% in size
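Luminescent ATP content (CellTiter-Glo) served as the growth readout. Knockout chicken DT40 cells expressing human TDP1 were exposed to compounds without camptothecin for a minimum 48 hr at 37 °C.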
TGFb inhibitor = TGF-b pathway inhibition | 410,000 compounds, 1.2% hits | Potency, µM (titrated, usually from 46.1 µM), for inactives: top-dose activity, negative = inhibition, actives largely listed as inhibitors | HepG2 CAGA-GFP TGF-b/SMAD3 reporter, GFP fluorescence, 18 h; TGF-beta stimulated, 500 pg/mL final; further: potency means the concentration at half of the fitted maximal effect; on the % scale 0 is the no-effect control and ±100 the full control effect; nearly all actives have a fitted effect of over 65% in size
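Read-out: total well GFP (ex488/em500-530) summed from mean per-cell fluorescence. Cells: HEPG2 CAGA-GFP, 1% FBS DMEM, 18 h at 37 degrees C with 500 pg/mL final TGF-beta. Unstimulated wells served as the full-inhibition control; stimulated DMSO wells = 0%.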
TDP1 inh = inhibitors of human tyrosyl-DNA phosphodiesterase TDP1; Q9NUW8; recombinant TDP1, AlphaScreen DNA substrate cleavage; Potency, µM (highest dose often 130 µM), for inactives: top-dose activity change, negative = inhibition, hits mostly inhibitors; 350,000 compounds, 0.28% hits; AID 485290; further: potency means the concentration at half of the fitted maximal effect; on the % scale 0 is the no-effect control and ±100 the full control effect; nearly all actives have a fitted effect of over 40% in size
Target sequence (Q9NUW8 whole entry, looked up): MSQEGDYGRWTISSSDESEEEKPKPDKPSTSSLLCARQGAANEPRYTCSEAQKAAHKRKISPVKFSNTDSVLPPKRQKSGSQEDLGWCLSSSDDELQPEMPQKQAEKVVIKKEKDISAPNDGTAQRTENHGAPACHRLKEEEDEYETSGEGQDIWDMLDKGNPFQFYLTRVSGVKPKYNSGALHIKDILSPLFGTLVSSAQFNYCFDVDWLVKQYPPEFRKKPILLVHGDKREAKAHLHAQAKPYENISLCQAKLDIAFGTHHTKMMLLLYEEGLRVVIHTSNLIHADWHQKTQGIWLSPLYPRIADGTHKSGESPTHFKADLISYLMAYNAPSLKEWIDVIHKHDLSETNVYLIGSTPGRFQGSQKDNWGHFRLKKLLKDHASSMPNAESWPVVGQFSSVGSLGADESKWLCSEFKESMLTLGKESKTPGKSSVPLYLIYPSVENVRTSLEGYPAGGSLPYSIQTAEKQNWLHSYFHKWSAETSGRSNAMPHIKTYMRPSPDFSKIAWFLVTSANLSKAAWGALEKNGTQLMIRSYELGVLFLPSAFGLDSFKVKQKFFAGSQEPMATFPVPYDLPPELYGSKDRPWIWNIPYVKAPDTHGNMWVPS
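Signal: AlphaScreen proximity between streptavidin donor and anti-FITC acceptor beads on intact substrate. Reaction: Tdp1 1 nM, substrate 15 nM final, 5 min RT after 15 min compound preincubation.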
TDP1 cell CPT = DT40-hTDP1 cell growth loss with CPT; AID 686979; 420,000 compounds, 12% hits; chicken DT40 Tdp1-/-;hTDP1 cells + 20 nM CPT, ATP luminescence, 48 h; Potency, µM (doses to about 46.2 µM), inactives show top-dose activity change, negative = growth inhibition, actives largely listed as inhibitors; further: potency means the concentration at half of the fitted maximal effect; on the % scale 0 is the no-effect control and ±100 the full control effect; nearly all actives have a fitted effect of over 55% in size
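Chicken DT40 Tdp1-/- cells complemented with human TDP1, 400 cells/well, exposed to compounds plus 20 nM camptothecin for at least 48 h at 37 C; viability read as ATP content by CellTiter-Glo luminescence.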
Numbers without * were called inactive; ? = inconclusive; / = no result shown; ! = not confirmed by another sample; [ ] = dose if it differs, or a comment. Unless noted, the call rests on the fitted dose curve; in most records, active means well fitted curve in the direction sought with a large enough effect; inconclusive means small, poorly fitted or top-dose-only effect, or another doubt; inactive means no such curve, though single readings can be large; an effect the other way counts as inactive or inconclusive.

SMILES	IL-1B inflam inh	HepG2 viability	DT40 TDP1 no CPT	TGFb inhibitor	TDP1 inh	TDP1 cell CPT
Nc1cc(S(=O)(=O)N2CCOCC2)ccc1Oc1cccc(Br)c1	-61.0*	-29.4%	?	-11.6%	-11.9%	?
C/C=C/c1cccc(-c2nc(C(=O)NC3Cc4ccccc4C3)cc3c2[C@@H](CCO)N(C(C)=O)C3)c1	-56.5*	/	?	/	/	14.6µM*
COc1ccc(C2C(C(=O)Nc3cccnc3)=C(C)Nc3nc(SCc4ccccc4)nn32)cc1 (centres undefined)	/	1.6%	-5.5%	30.8%	2.9%	-24.2%
CC(=O)NC(c1ccc(C)cc1)c1cc([N+](=O)[O-])c2cccnc2c1O (centres undefined)	118.7	2.2%	14.6µM*	?	11.9%	5.8µM*
CN(C)c1cccc(C(=O)NNC(=O)CSc2ccccc2)c1	-11.8	-10.7%	1.8%	3.2%	-0.4%	11.8%
COc1ccc(C(C)(C)C)cc1NC(=O)c1ccc2ncsc2c1	-51.3*	18.2%	?	0.0%	9.2%	?
O=C(NCCc1ccccn1)c1nc(Cn2cc(Br)cn2)no1	6.2	3.0%	9.0%	17.8%	0.3%[0.0935 µM]	2.8%
Cc1ccc(C)c(CNC(=O)CCn2cccn2)c1	/	0.7%	-16.8%	1.7%	7.1%	-0.8%
COc1ccc(-c2cc(NC(C)=O)c3ncc(-c4ccc(F)cc4)n3c2)cc1OC	-18.5	-27.3%	14.6µM*	-12.6%	/	23.1µM*
CCCC1(C)Nc2ccccc2-c2nc3ccccc3n21 (centres undefined)	-0.7	-30.4%	?	-0.1%	-3.8%	?
Cc1noc(/C=C/N(C)C)c1S(=O)(=O)N1CCCC(C(=O)NCCC2=CCCCC2)C1 (centres undefined)	-28.1	-21.0%	16.4µM*	-11.5%	/	20.6µM*
Cc1ccccc1C(=O)Nc1nnc(S(=O)(=O)N2CCc3ccccc32)s1	/	-40.4%	?	?	3.9%	10.1%
CC(=O)Nc1cc(-c2ccc(C(=O)N3CCOCC3)cc2)cn2c(-c3ccc(C(C)=O)cc3)cnc12	-19.1	-24.6%	11.6µM*	2.2%	/	25.9µM*
O=C(Nc1ccc(-c2noc(-c3cccs3)n2)cc1)c1cccnc1	?	-11.2%	29.1µM*	-4.5%	3.2%	?
C=CCN(C(=O)C1=NN(C2CCS(=O)(=O)C2)C(=O)CC1)c1nc(-c2ccc([N+](=O)[O-])cc2)cs1 (centres undefined)	-55.4*	-31.3%	18.4µM*	?	-3.1%	-1.5%
CC(=O)COc1ccc2c(C)c(-c3ccccc3)c(=O)oc2c1	-5.9	-26.1%	25.9µM*	-20.9%	1.3%	?
COC(=O)[C@]1(C)N[C@H](c2ccc(-c3ccc(OC)cc3)cc2)[C@@H]2C(=O)N(C)C(=O)[C@@H]21	-2.0	17.4%	-14.4%	-8.2%	0.0%	-8.8%
CNc1ccc(-c2nc(-c3ccccn3)no2)cc1[N+](=O)[O-]	/	-4.1%	-16.9%	-12.7%	5.7%	-10.7%
COc1cccc(N2CCN(C3C(=O)c4ccccc4N3C(C)=O)CC2)c1 (centres undefined)	/	-7.7%	?	-18.7%	5.3%	?
CC(=O)c1csc(-c2cccc(-c3nc4ccc(Cl)cn4c3NC3CCCCC3)c2)c1	-22.2	-18.2%	?	-2.9%	0.3%	20.6µM*
CC1CCc2nc(-c3cc4c(ccc5ccccc54)oc3=O)sc2C1 (centres undefined)	/	1.6%	-15.8%	5.3%	0.7%	8.7%
COc1cccc(CN(C)C(=O)c2cc(-c3ccc(OC)c(OC)c3)nc3ccccc23)c1	-22.0	-56.1%	?	0.0%	1.9%	14.6µM*
CCc1noc(-c2ccc(N3CCC(C)CC3)c([N+](=O)[O-])c2)n1	/	-20.0%	?	?	5.7%	18.4µM*
COc1ccc(CNC(=O)c2ccc(CS(=O)Cc3cccc(Cl)c3)o2)cc1 (centres undefined)	-6.5	-7.6%	-22.9%	-0.6%	2.3%	?
O=C(c1cccs1)N1CCCC(c2nc3c(nnn3Cc3ccccc3Cl)c(=O)[nH]2)C1 (centres undefined)	-6.2	-10.7%	29.1µM*	-1.0%	7.1%	?
SMILES	IL-1B inflam inh	HepG2 viability	DT40 TDP1 no CPT	TGFb inhibitor	TDP1 inh	TDP1 cell CPT
CC(C)(C)c1ccc(C(=O)NCCN2CCOCC2)cc1	5.4	0.6%	-10.8%	0.4%	/	-6.7%
CN(C(=O)c1ccc(NC(=O)Cc2cccc(NC(=O)C3CCCN(C(=O)C4CC4)C3)c2)cc1)C1CCCC1 (centres undefined)	16.2	4.5%	-29.3%	?	-0.1%	?
O=C(C1CCC1)N1CCc2cc(S(=O)(=O)NC3CCCC3)ccc21	34.5	-0.3%	?	15.8%	5.2%	?
COc1ccc(-c2nc(CCNC(=O)c3ccco3)cs2)cc1OC	-9.2	-0.6%	20.6µM*	-17.8%	0.0%	?
O=[N+]([O-])c1ccc(N/N=C2\CC3CC=CC23)c([N+](=O)[O-])c1 (centres undefined)	21.0	-29.2%	16.4µM*	?	-1.8%	13µM*
Cc1ccc(S(=O)(=O)CCC(=O)NCCN2C(=O)S/C(=C\c3ccccc3)C2=O)cc1	?	-14.7%	?	-38.6%	2.7%	?
COCCCNC(=O)CC1C[C@H](C(=O)N2CCOCC2)[C@@]2(CCC3CCCC3)c3[nH]c4ccc(OC)cc4c3CCN2C1=O (some centres undefined)	-1.9	-4.1%	-21.5%	-20.6%	-0.8%[56.1 µM]	?
COc1cc2c(cc1OC)[C@@H](NC(=O)C(C)C)[C@H](O)C2	-6.1	-3.2%	5.8%	-3.8%	0.4%[56.1 µM]	-12.3%
O=C(c1ccncc1)c1ccc(N2CCN(C3CC(=O)N(Cc4cccs4)C3=O)CC2)cc1 (centres undefined)	-3.3	-46.6%	23.1µM*	?	7.4%	16.4µM*
CN(C(=O)c1ccc(NC(=O)Cc2ccc(NC(=O)C3CCCN(C(=O)CCc4ccccc4)C3)cc2)cc1)C1CCCC1 (centres undefined)	-7.8	0.1%	20.6µM*	-21.5%	/	23.1µM*
CCn1ccc2c(OCC(=O)NCc3ccccc3)cccc2c1=O	/	-10.1%	?	-1.1%	5.2%	-7.6%
N=c1c2c(ncn1CCCO)Oc1cc(O)ccc1C2c1ccccc1 (centres undefined)	6.8	-9.0%	-0.5%	1.1%	4.1%	-13.3%
O=C(NCCN1C(=O)S/C(=C\c2ccc(Cl)cc2Cl)C1=O)C1=COCCO1	?	-45.0%	11.6µM*	-9.2%	2.1%	14.6µM*
Cc1ccc2c(c1)c1c(c(=O)n(Cc3ccccc3)c(=O)n1Cc1cccc(F)c1)n2C	/	1.9%	?	-19.2%	0.0%	?
